In all, about 140,000 sequences were measured (“enrichment ratio after two sorts for PhoP signalling”: median about 0, highest 2% from about 11 on). The entries come from a sample that favours the highest values as a whole.

Sequences and labels used below:
B1: PhoQ; a variant is named by its letters at X, in order, P23837 (parent)
chain: MKKLLRLFFPLSLRVRFLLATAAVVLVLSLAYGMVALIGYSVSFDKTTFRLLRGESNLFYTLAKWENNKLHVELPENIDKQSPTMTLIYDENGQLLWAQRDVPWLMKMIQPDWLKSNGFHEIEADVNDTSLLLSGDHSIQQQLQEVREDDDDAEMTHSVAVNVYPATSRMPKLTIVVVDTIPVELKSSYMVWSWFIYVLSANLLLVIPLLWVAAWWSLRPIEALAKEVRELEEHNRELLNPATTRELTSLVRNLNRLLKSERERYDKYRTTLTDLTHSLKTPLXXLQXXLRSLRSEKMSVSDAEPVMLEQISRISQQIGYYLHRASMRGGTLLSRELHPVAPLLDNLTSALNKVYQRKGVNISLDISPEISFVGEQNDFVEVMGNVLDNACKYCLEFVEISARQTDEHLYIVVEDDGPGIPLSKREVIFDRGQRVDTLRPGQGVGLAVAREITEQYEGKIVAGESMLGGARMEVIFGRQHSAPKDE

The variants in the assay derive from B1. Nature of the assay: enrichment ratio after two sorts for PhoP signalling (ratio (wild type AVST 3.29)); higher = more functional. The settings on record: with PhoP (E. coli).
For LTLA, the enrichment ratio is at most 0.25.
For the variant HNKA, the enrichment ratio is at most 0.25.
For the variant AFKV, the enrichment ratio was at most 0.25.
As to RRQL, the enrichment ratio is at most 0.25.
In the case of RSSV, the enrichment ratio is at most 0.25.
VLVH: the enrichment ratio was at most 0.25.
Take TVDW: the enrichment ratio is at most 0.25.
In the case of TEFH, the enrichment ratio came out at 12.1.
To TEFP belongs at most 0.25.
As to TEFQ, the enrichment ratio amounted to 8.52.
To TEFN belongs 18.2; to TEFI, 9.19; to TEFA, 11.3.
Consider QEFN, for which the enrichment ratio is 3.01.
To MEFH belongs 4.99.
On to TEFC, for which the enrichment ratio amounted to 14.4.
With QEFH, the enrichment ratio is at most 0.25.
For MEFN, the enrichment ratio turned out to be 7.67.
Consider TEFS, for which the enrichment ratio came out at 10.9.
To GKHH belongs at most 0.25; to NVPN, at most 0.25; to VKNT, at most 0.25.
To GVCV belongs 3.13; to AWFR, at most 0.25.
Regarding RMDG, the enrichment ratio was at most 0.25.
Regarding DDGS, the enrichment ratio was at most 0.25.
To LMRD belongs at most 0.25; to FKNL, at most 0.25.
In the case of FPYE, the enrichment ratio is at most 0.25.
In the case of HPWR, the enrichment ratio was at most 0.25.
In the case of WNMS, the enrichment ratio was at most 0.25.
Turning to NTFG, the enrichment ratio was at most 0.25.
To MEFG belongs 5.56; to TEFG, 19; to NEFG, at most 0.25.
Regarding WVYE, the enrichment ratio is at most 0.25.
To PMID belongs at most 0.25; to PGCG, at most 0.25.
For AKCG, the enrichment ratio stood at 2.88.
With AHCG, the enrichment ratio amounted to 15.3.
In the case of ADCG, the enrichment ratio amounted to 1.58.
Take RGCG: the enrichment ratio is at most 0.25.
To ANCG belongs 26.6.
For TDCG, the enrichment ratio worked out at 13.4.
Regarding FDCG, the enrichment ratio was at most 0.25.
NHCG: the enrichment ratio is at most 0.25.
KDCG: the enrichment ratio was at most 0.25.
Consider TGCG, for which the enrichment ratio was 24.4.
On to VHCG, for which the enrichment ratio was at most 0.25.
To AIDP belongs at most 0.25; to IFDW, at most 0.25.
As for PKQC, the enrichment ratio is at most 0.25.
To DRKW belongs at most 0.25.
To LGNW belongs at most 0.25.
On to FFWM, for which the enrichment ratio was at most 0.25.
For FMLS, the enrichment ratio is at most 0.25.
ADIG: the enrichment ratio was at most 0.25.
Turning to ANIG, the enrichment ratio stood at 29.2.
To AHIG belongs at most 0.25.
Take REKI: the enrichment ratio is at most 0.25.
For KRHD, the enrichment ratio was at most 0.25.
For LMWD, the enrichment ratio is at most 0.25.
To GETC belongs 3.51.
Regarding GYLH, the enrichment ratio was at most 0.25.
On to GETH, for which the enrichment ratio was at most 0.25.
Take GELF: the enrichment ratio turned out to be 9.93.
To GELM belongs 15.9; to GYLG, at most 0.25; to GETK, at most 0.25.
With GETI, the enrichment ratio is 11.6.
Take GELH: the enrichment ratio is 11.9.
As to GELG, the enrichment ratio worked out at 22.4.
Regarding GEKA, the enrichment ratio was at most 0.25.
In the case of GENS, the enrichment ratio is at most 0.25.
Consider HGYA, for which the enrichment ratio was at most 0.25.
STTP: the enrichment ratio is at most 0.25.
In the case of YKHK, the enrichment ratio was at most 0.25.
As to SYEL, the enrichment ratio was at most 0.25.
On to TAIS, for which the enrichment ratio was 0.325.
For NLWP, the enrichment ratio was at most 0.25.
Take RDCA: the enrichment ratio was at most 0.25.
Consider EMPC, for which the enrichment ratio is at most 0.25.
To PMHF belongs at most 0.25; to DDQI, at most 0.25.
To PLHV belongs at most 0.25.
To KPNT belongs at most 0.25; to RISY, at most 0.25.
For GEWI, the enrichment ratio is at most 0.25.
Take GELA: the enrichment ratio worked out at 18.1.
Turning to GELS, the enrichment ratio amounted to 8.59.
To ASCY belongs 0.505; to LYCM, at most 0.25; to SGIV, 7.69.
Consider ANIQ, for which the enrichment ratio is 11.
As to HVDI, the enrichment ratio was at most 0.25.
In the case of WNPW, the enrichment ratio was at most 0.25.
On to NEAI, for which the enrichment ratio was at most 0.25.
As to TECG, the enrichment ratio turned out to be 15.7.
In the case of NECQ, the enrichment ratio is at most 0.25.
On to TECA, for which the enrichment ratio turned out to be 0.528.
Consider TECQ, for which the enrichment ratio is 12.3.
For the variant NECG, the enrichment ratio was at most 0.25.
Take TEGQ: the enrichment ratio is at most 0.25.
For TEYY, the enrichment ratio stood at 10.3.
Take TEAI: the enrichment ratio is 20.4.
For the variant TECS, the enrichment ratio was found to be 26.8.
To TEEG belongs 9.76.
Regarding TECI, the enrichment ratio is 2.38.
To KAWS belongs at most 0.25; to GAMP, at most 0.25.
As to KTEG, the enrichment ratio was at most 0.25.
To STDK belongs at most 0.25; to AAVN, at most 0.25.
For the variant KDFG, the enrichment ratio is at most 0.25.
In the case of TECV, the enrichment ratio worked out at 22.2.
To NECW belongs at most 0.25; to MECW, at most 0.25.
For TECW, the enrichment ratio was found to be 37.6.
Turning to QECV, the enrichment ratio was 8.7.
Take TPKM: the enrichment ratio is at most 0.25.
Take LMLV: the enrichment ratio was at most 0.25.
To GRQP belongs at most 0.25; to FCMI, 33.7.
As for VCMI, the enrichment ratio was found to be 17.6.
Take YTMI: the enrichment ratio was found to be 6.21.
For FEMW, the enrichment ratio is at most 0.25.
Take FTPA: the enrichment ratio came to 0.426.
Consider KCMI, for which the enrichment ratio was at most 0.25.
On to NSMI, for which the enrichment ratio came out at 2.19.
Consider VYMI, for which the enrichment ratio was at most 0.25.
In the case of FEMI, the enrichment ratio is 13.
FCMS: the enrichment ratio is at most 0.25.
As to FEMD, the enrichment ratio was at most 0.25.
FTMI: the enrichment ratio turned out to be 13.1.
Regarding PKDI, the enrichment ratio was at most 0.25.
To LYLD belongs at most 0.25; to HNKV, at most 0.25.
In the case of VKIK, the enrichment ratio is at most 0.25.
For ALCW, the enrichment ratio came out at 6.49.
As to YKFA, the enrichment ratio is at most 0.25.
To VGHR belongs at most 0.25.
Consider HQYF, for which the enrichment ratio is at most 0.25.
To MEVV belongs 2.27.
With TEVV, the enrichment ratio was 12.9.
For the variant SQVV, the enrichment ratio turned out to be 8.77.
Regarding SEVV, the enrichment ratio turned out to be 13.1.
MAVV: the enrichment ratio was at most 0.25.
In the case of GEVV, the enrichment ratio turned out to be 17.2.
To GGVV belongs at most 0.25.
To NEVV belongs at most 0.25; to FCVV, at most 0.25; to GETD, at most 0.25.
Take FEVV: the enrichment ratio was 11.9.
Take SLVV: the enrichment ratio came to 1.38.
Regarding NFKG, the enrichment ratio is at most 0.25.

The record behind these values is a collection of fitness landscapes (doi:10.1126/science.1257360).
